Inconclusive results are not listed. Entries that show only a call come without a potency. Values without a mark were called inactive. The source made the active and inactive calls. Calls follow the shape of the dose curve; as a rule, active = well fitted cell-killing curve with a large enough effect in the repeat runs; inconclusive = weak or mixed curves, or effect the other way; inactive = no such curve, though single readings can be large or run the other way.

A short description of this assay: qHTS assay to identify small molecule antagonists of the sonic hedgehog signaling (Shh) pathway - cell viability counter screen (AID 1259367). Also: nearly all actives have a fitted effect of over 55% in size. As to conditions: NIH/3T3 Gli1-Luc viability, CellTiter-Fluor, 24 h; series mostly up to 92.4 µM. The source says:
National Center for Advancing Translational Sciences [NCATS]
NIH Chemical Genomics Center [NCGC]
U.S. Environmental Protection Agency [EPA]
National Institutes of Environmental Health Sciences [NIEHS]
National Toxicology Program [NTP]
U.S. Food and Drug Administration [FDA]
The sonic hedgehog (Shh) pathway is essential for normal embryonic development. Dysregulation of the Shh pathway can cause severe developmental defects in organs. Therefore chemicals that interfere with the pathway are potential developmental toxicants. A cell line designated 3T3Gli1-Luc (DMB/OARSA/CFSAN/FDA, Laurel, MD), a NIH/3T3 derived clone containing stably integrated Gli1-Luc reporter is used to detect chemical interference of the Shh pathway, by changes in the expression of the firefly Luc gene under the control of the Gli1 transcriptional response element. This cell line was used to screen Tox21 libraries for identifying and prioritizing the potential developmental toxicants that interfere Shh pathway. Conditioned medium-stimulated mode was used to screen for chemicals inhibiting Shh signaling. The cytotoxicity of the compounds was tested in parallel by measuring the cell viability using CellTiter-Fluor assay system (Promega, Madison, WI) in the same wells.
Tox21 Assay Protocol Summary:
3T3 Gli1-Luc cells were dispensed at 2,000 per well in 5uL of culture medium into white solid bottom 1536-well plates (Greiner Bio-One, Monroe, NC) using a Multidrop Combi (Thermo Scientific, Waltham, MA) dispenser. The assay plates were incubated at 37 C and 5% CO2 for 4hr, and then 23nL of compounds dissolved in DMSO and positive control were transferred using a Pintool station (Wako, San Diego, CA). The compound transfer was followed by the addition of 1ul conditioned medium or assay buffer using two separate tips of Flying Reagent Dispenser (FRD, Aurora Discovery, San Diego, CA). The assay plates were incubated at 37C and 5% CO2 for 24hr. For viability read, after 23hr of compound treatment, 1uL of CellTiter-Fluor reagent (Promega Corporation, Madison, WI) was added to each well of the assay plates using Flying Reagent Dispenser (FRD, Aurora Discovery, San Diego, CA) and incubated the assay plates at 37C for 1hr. The fluorescence signal was quantified using a ViewLux plate reader (Perkin Elmer, Shelton, CT).
(In general: Quantitative high-throughput screening tests each substance at several concentrations.)
As for `O=C1OC(=O)c2ccccc21`, the Potency entry is “inactive”.
In the case of `NS(=O)(=O)c1ccccc1OC(F)(F)F`, the Potency entry is “inactive”.
Same read-out and setting: the result for `CCCCCCCC/C=C\CCCCCCCC(=O)OC[C@@H](O)[C@H]1OC[C@H](O)[C@H]1O` reads “inactive”; that for `CCCCOC(=O)[C@@H](C)Oc1ccc(Oc2ccc(C(F)(F)F)cn2)cc1`, “inactive”.
On to `O=C(O)c1ccccc1C(=O)Nc1ccc(S(=O)(=O)Nc2nccs2)cc1`, for which the Potency entry was “inactive”.
The same measure, in the same setting: with `Cc1nc2ccccc2c(=O)o1` the entry was “inactive”; with `CC(=O)OCC(=O)[C@@]1(O)[C@H](OC(C)=O)C[C@H]2[C@@H]3CCC4=CC(=O)C=C[C@]4(C)[C@@]3(F)[C@@H](O)C[C@@]21C`, “inactive”.
Consider `CC(=O)/C=C/c1ccco1`, for which the Potency entry was “inactive”.
Consider `CCCCOC(=O)C(C)OC(=O)CCC` (stereo not given), for which the Potency result is “inactive”.
The same measure, in the same setting: the result for `CC(C)(CO)[C@@H](O)C(=O)NCCCO` reads “inactive”; that for `OCCCCCCCl`, “inactive”.
Same read-out and setting: the result for `CC(C)COC(=O)COc1ccc(Cl)cc1Cl` reads “inactive”; that for `CCC(O)C(C)(C)C` (stereo not given), “inactive”.
Same read-out and setting: the result for `CCC(C)N` (stereo not given) reads “inactive”; that for `C=COCCOCCOC=C`, “inactive”; that for `CCCCCC1CCCC(=O)O1` (stereo not given), “inactive”.
Consider `OC[C@@H](O)[C@H](O)[C@@H](O)[C@@H](O)CO`, for which the Potency result was “inactive”.
Still for that read-out and setting: with `CCN1CN(CC)CN(CC)C1` the entry was “inactive”; with `NCCc1ccn[nH]1`, “inactive”.
As to `CCCCCCCCCCCCCCCC(=O)NCCO`, the Potency result was “inactive”.
On the same count and under the same terms, with `CCCCCCCC[Si](OCC)(OCC)OCC` the entry was “inactive”.
Still for that read-out and setting: with `CCC(C)(C)C1CCC(=O)CC1` the entry was “inactive”; with `C=C[Si](C)(C)O[Si](C)(C)C=C`, “inactive”; with `Nc1ccc(C(=O)OCC(O)CO)cc1` (stereo not given), “inactive”.
On the same count and under the same terms, with `Cc1ccccc1OCC1CO1` (stereo not given) the entry was “inactive”; with `CCOC(=O)C(C)(C)C`, “inactive”.
`CCCCC(CC)COC(=O)c1ccccc1` (stereo not given): the Potency entry was “inactive”.
Still for that read-out and setting: the result for `CCNC(=O)NCCCOc1cccc(CN2CCCCC2)c1` reads “inactive”; that for `COc1ccc(/C=N/NC(=O)c2ccncc2)cc1OC`, “inactive”.
Still for that read-out and setting: the result for `O=C(Oc1ccccc1C(=O)O)c1ccccc1O` reads “inactive”; that for `CO[Si](CCCCl)(OC)OC`, “inactive”; that for `CCC1Nc2cc(Cl)c(S(N)(=O)=O)cc2S(=O)(=O)N1` (stereo not given), “inactive”.
Same read-out and setting: with `OC(CCN1CCCCC1)(c1ccccc1)c1ccccc1` the entry was “inactive”; with `CC(C)(c1ccc(Oc2ccc3c(c2)C(=O)OC3=O)cc1)c1ccc(Oc2ccc3c(c2)C(=O)OC3=O)cc1`, “inactive”.
Consider `Cc1nc2n(c(=O)c1CCN1CCC(C(=O)c3ccc(F)cc3)CC1)CCS2`, for which the Potency result was “inactive”.
On to `O=c1[nH]c(=O)c2[nH]c(=O)[nH]c2[nH]1`, for which the viability change, negative = cytotoxic was 0.704% [at 8.39 µM].
`C=CCOc1cc(Cl)ccc1C(=O)NCCN(CC)CC`: the Potency result was “inactive”.
On the same count and under the same terms, the result for `CO/N=C(/C(=O)N[C@@H]1C(=O)N2C(C(=O)O)=C(Cn3nnc(C)n3)CS[C@H]12)c1csc(N)n1` reads “inactive”.
As for `O=C(c1ccc2c(c1)C(=O)OC2=O)c1ccc2c(c1)C(=O)OC2=O`, the Potency entry is “inactive”.
The same measure, in the same setting: with `Cc1oc(=O)oc1CN1CCN(c2cc3c(cc2F)c(=O)c(C(=O)O)c2n3C(C)S2)CC1` (stereo not given) the entry was “inactive”.

(Values after PubChem BioAssay (Tox21).)
